# Source: PubChem BioAssay AID492956 (The Scripps Research Institute Molecular Screening Center, 2010)
# Among all 340,000 compounds or so, about 3,300 (0.97%) were called active. Many of the other results were omitted from the sample, so actives are more common in it than they were. A number with no mark means an inactive call.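 How the source made its calls: active means inhibition above the mean over all tested compounds plus 3 SD (cut at about 30% in these data); inactive means the rest.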
# Target: Platelet-activating factor acetylhydrolase 2, cytoplasmic (Homo sapiens) (UniProt Q99487)
# Experiment: PAFAH2 enzyme inhibitors, primary screen, biochemical, fluorescence polarization, human (AID 492956);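 further: inhibitors block probe labeling of enzyme so polarization drops; 0% = enzyme with DMSO and 100% = wells lacking PAFAH2 protein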
# Settings: recombinant PAFAH2, FP-rhodamine activity probe, at 3.39 µM, hits give high values
row,SMILES,inhibition
1,O=C(Nc1nnc(SCc2c(Cl)cccc2Cl)s1)c1cccc([N+](=O)[O-])c1,57.2% (active)
2,CCn1cc(CN2CCN(CC(C)(C)C)C(CCO)C2)c2ccccc21 (stereo not given),1.37%
3,Cc1cc(C(=O)NNC(=O)c2ccccc2O)c(C)o1,31.3% (active)
4,COc1ccc(C(=O)NCC2CCCCC2)cc1S(=O)(=O)N1CCCC1,3.82%
5,O=C(Nc1ccc(Cl)cc1)C1c2cccc[n+]2CC(=O)N1Cc1ccc2c(c1)OCO2 (stereo not given),43.6% (active)
6,C/C(Cn1nnc2ccccc21)=N\OC(=O)c1cc(F)c(F)cc1Cl,75.7% (active)
7,Cc1cccc(C2C3=C(CCCC3=O)N=C3c4ccccc4C(=O)C32)c1 (stereo not given),9.45%
8,CN(CC(=O)Nc1cccc(F)c1)C(=O)CC1CCCC1,0.25%
9,COc1cc(C(c2c(NC(=O)c3ccco3)sc(C)c2C)N2CCOCC2)cc(OC)c1OC (stereo not given),2.1%
10,CCC1OC(c2ccc([N+](=O)[O-])cc2)=Nc2ccccc21 (stereo not given),33.1% (active)
11,CC(=O)N1c2ccc(S(=O)(=O)N3CCC(C(=O)N4CCN(c5ccccc5)CC4)CC3)cc2CC1C (stereo not given),-4.15%
12,COc1ccc(C2=NN(c3ccccc3)C(c3cccs3)C2)cc1 (stereo not given),6.25%
13,CCc1ccccc1NC(=O)c1ccc2c(c1)CCN2S(C)(=O)=O,2.6%
14,COc1cccc2c1C(=O)c1c(O)c3c(c(O)c1C2=O)CC(O)(C(C)=NNC(=O)c1ccc(Cl)c(Cl)c1)CC3OC1CC(N)C(O)C(C)O1 (stereo not given),49.5% (active)
15,COCCNC(=O)/C(C#N)=C/c1nc(N(C)C)n(-c2ccc(F)cc2)c1Cl,1.81%
16,OC(CN1C2=NCCCN2c2ccccc21)c1ccc(Br)cc1 (stereo not given),9.07%
17,O=c1oc(-c2ccco2)nc2sc3c(c12)CCCCC3,46.4% (active)
18,O=C(COC(=O)c1cc[n+]([O-])cc1)Nc1ccc(Cl)c(C(F)(F)F)c1,-4.1%
19,O=C(CN1CCCCCC1)Nc1ccc(Br)cc1Br,2.02%
20,O=C1/C(=C/c2cccs2)CCC1C1CCCC1 (stereo not given),5.54%
21,COc1ccccc1N1CC(C(=O)Nc2ccc(S(=O)(=O)N3CCOCC3)cc2)CC1=O (stereo not given),2.45%
22,O=C(CSC1=Nc2ccccc2C2=NC(c3ccccc3)C(=O)N12)NCC1CCCO1 (stereo not given),7.84%
23,Cc1cccc(NC(=O)/C=C/c2ccc3c(c2)OCO3)n1,0.78%
24,O=C(COc1ccc(Cl)cc1)Nc1ccc2c(c1)OCO2,-4.53%
25,CC(=O)Nc1ccc(C(=O)OCC(=O)Nc2ccc([N+](=O)[O-])cc2C(F)(F)F)cc1,40.5% (active)

row,SMILES,inhibition
1,Cc1ccc2[nH]c(=O)c(CN(C)S(=O)(=O)c3cccc4nonc34)cc2c1,-8.49%
2,O=[N+]([O-])c1cc(S(=O)(=O)NCCc2ccccn2)ccc1Cl,4.86%
3,Cn1cccc1C(=O)OCC(=O)NCCc1ccccc1,12.9%
4,O=C(O)CC(c1ccccc1F)N1Cc2ccccc2C1=O (stereo not given),3.09%
5,CCO/C=C1\C(=O)N(c2ccc(OCC)cc2)C(=O)c2ccccc21,5.93%
6,N#Cc1ccc(C(=O)OCC(=O)NC(=O)NC2CCCCC2)cc1,6.68%
7,O=C(COC(=O)CNS(=O)(=O)c1ccccc1)NC12CC3CC(CC(C3)C1)C2,1.43%
8,CC(C)(C)NC(=O)CSc1nnc(NC(=O)CCc2ccccc2)s1,0.99%
9,O=C(COc1ccccc1O)NC1CCCC1,1.1%
10,CCOC(=O)C1=C(c2ccccc2)O/C(=C(/C(=O)OC)C(F)(F)F)S1,1.19%
11,Cc1cnc(NC(=O)C2CCCC2)s1,1.44%
12,CCOC(=O)NC(=O)/C(C#N)=C\c1ccccc1,-7.65%
13,N/C(Cc1ccc([N+](=O)[O-])cc1)=N\OC(=O)C1CCCCC1,18.1%
14,O=C(COC(=O)c1cccnc1Cl)NC(=O)NC1CCCCC1,0.86%
15,Cc1c(Br)cc(C(=O)N2CCCCCC2)c(C)c1C,1.14%
16,COc1ccc(C(=O)NCC(=O)N/N=C/c2ccc([N+](=O)[O-])o2)cc1OC,0.4%
17,O=C(O)CCSc1nnc(-c2ccccc2)n1-c1ccccc1,-1.18%
18,Cc1cc(C)n(CCNCc2c(C(=O)N3C[C@@H](C)O[C@@H](C)C3)nc3ccc(Cl)cn23)n1,0.53%
19,Nc1ccc(C(=O)OCC(=O)NC2CCCc3ccccc32)cc1[N+](=O)[O-] (stereo not given),56.6% (active)
20,C/C=N/NC(=O)CCCC(=O)N/N=C/C,-3.09%
21,CCn1ccnc1CNC(=O)CC1C(=O)NCCN1CCCc1ccccc1 (stereo not given),-0.69%
22,COc1cc(/C=C/C(=O)OCC(=O)Nc2cccc(Oc3ccccc3)c2)ccc1O,64.5% (active)
23,O=C(CCNC(=O)c1ccc(Cl)cc1)NC1CCCc2ccccc21 (stereo not given),0.23%
24,Cc1ccc(S/C(=N\S(=O)(=O)c2ccc(Cl)cc2)c2ccccc2)cc1,5.84%
25,COc1ccccc1Nc1nc(N)nc(CSC(=S)N2CCOCC2)n1,30.8% (active)
